The values below come from PubChem BioAssay (NCATS).

The target of experiment [1] is Glutathione peroxidase 1 (Homo sapiens) (UniProt P07203). As to the kind of experiment: Primary qHTS Assay for Inhibitors of Recombinant Selenoprotein Glutathione Peroxidase 1 (GPX1) (AID 1845191). Note: nearly all actives have a fitted effect of over 65% in size. In short, it runs like this:
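GPX1 10 nM, GR 100 nM, GSH 1 mM, NADPH 0.5 mM, CHP 0.5 mM (final). 30-min cpd preincubation, RT. Ex340/Em450 read t=0, t=15 min.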

For experiment [2], the target named is Phospholipid hydroperoxide glutathione peroxidase GPX4 (Homo sapiens) (UniProt P36969). The experiment in a line: Primary qHTS Assay for Inhibitors of Recombinant Selenoprotein Glutathione Peroxidase 4 (GPX4) (AID 1845192). Note: series mostly up to about 50 µM; nearly all actives have a fitted effect of over 65% in size. The gist of the method: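 qHTS, GR-coupled: GPX4 200 nM + cpd 30 min RT → GSH 1 mM, NADPH 0.5 mM, GR 100 nM → CHP 0.5 mM start; fluor 340/450 at t0 and t15 min; no-enzyme wells as control.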

Experiment [3] concerns the target Luciferin 4-monooxygenase (Photinus pyralis) (UniProt P08659). The experiment in a line: Primary firefly luciferase (FLuc) qHTS assay for identification of artifact compounds. (AID 1845220). Note: nearly all actives have a fitted effect of over 60% in size. Note: potency is the fitted concentration of half-maximal effect. In short, it runs like this: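 qHTS, 15 min compound preincubation with substrate (10 uM luciferin, 10 uM ATP) at RT, then 10 nM FLuc; 5 min; luminescence; % inhibition vs no-enzyme/DMSO controls, 4-parameter Hill fit.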

Experiment [4] can be described thus: Primary fluorescence-based thiol-reactive (MSTI) qHTS assay for identification of artifact compounds. (AID 1845221).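 Note: series mostly up to about 54 µM; thiol-reactive compounds lower the probe fluorescence signal; nearly all actives have a fitted effect of over 65% in size.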 The gist of the method: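 Curve-fitted percent inhibition (4-parameter Hill) derived from fluorescence, Ex 525/Em 598 nm, scaled with Acetyl-MSTI and MSTI; 1 h incubation at room temperature.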
Experiment [5] relates to Nanoluciferase (engineered Oplophorus gracilirostris luciferase). The experiment in a line: Primary Nanoluciferase (NLuc) qHTS assay for identification of artifact compounds. (AID 1845222). Note: series mostly up to about 54 µM. The gist of the method: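 Luminescence read-out of secreted NLuc in S16 cell conditioned medium (1:55); compounds tested with 15 min RT preincubation, then Nano-Glo substrate 1:100, 5 min. % inhibition vs no-enzyme and DMSO controls, 4-parameter Hill fit.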

Results filed as inconclusive are left out. Active and inactive are the calls of the source. Calls come from the whole dose curve; as a rule, active = well fitted curve in the direction sought with a large enough effect; inconclusive = small, poorly fitted or top-dose-only effect, or another doubt; inactive = no such curve, though single readings can be large; an effect the other way counts as inactive or inconclusive.

Chain of Glutathione peroxidase 1 (Homo sapiens) (P07203 whole entry, looked up): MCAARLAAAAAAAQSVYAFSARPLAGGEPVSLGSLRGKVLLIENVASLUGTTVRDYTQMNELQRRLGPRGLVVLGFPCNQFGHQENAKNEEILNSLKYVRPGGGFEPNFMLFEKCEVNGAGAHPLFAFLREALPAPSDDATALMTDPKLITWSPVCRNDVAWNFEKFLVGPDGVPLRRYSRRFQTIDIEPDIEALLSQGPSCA
Chain of Phospholipid hydroperoxide glutathione peroxidase GPX4 (Homo sapiens) (P36969 whole entry, looked up): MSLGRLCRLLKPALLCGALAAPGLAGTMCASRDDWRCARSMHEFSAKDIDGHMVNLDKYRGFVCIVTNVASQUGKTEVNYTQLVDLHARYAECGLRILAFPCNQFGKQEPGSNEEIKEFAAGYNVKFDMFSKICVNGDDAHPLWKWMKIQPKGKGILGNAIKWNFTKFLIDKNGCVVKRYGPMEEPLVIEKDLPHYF

As to `O=C(NC[C@H](O)CN1CCc2ccccc2C1)c1ccnc(NC2CCC2)c1`, the Potency result in experiment [1], in experiment [2], in experiment [3], in experiment [4] and in experiment [5] was “inactive” each time.
Consider `CCCC(CCC)C(=O)Nc1ccn([C@@H]2O[C@H](CO)[C@@H](O)C2(F)F)c(=O)n1`, for which the Potency entry in experiment [1], in experiment [2], in experiment [3], in experiment [4] and in experiment [5] was “inactive” each time.
As to `O=C(NCc1ccccc1-c1ccccc1C(=O)NCCc1ccccn1)OCc1ccccc1`, the Potency result in experiment [1], in experiment [2], in experiment [3], in experiment [4] and in experiment [5] was “inactive” each time.
Take `CC(=O)[C@H]1CC[C@H]2[C@@H]3CC=C4C[C@@H](OS(=O)(=O)O)CC[C@]4(C)[C@H]3CC[C@]12C`: the Potency entry in experiment [1], in experiment [2], in experiment [3], in experiment [4] and in experiment [5] was “inactive” throughout.
As for `CC1(C)C2CCC(CO[C@@H]3O[C@H](CO[C@@H]4OC[C@](O)(CO)[C@H]4O)[C@@H](O)[C@H](O)[C@H]3O)C1C2` (stereo not given in full), the Potency entry in experiment [1], in experiment [2], in experiment [3], in experiment [4] and in experiment [5] was “inactive” throughout.
Turning to `CC(C)=C1C[C@@]2(C)C(=CC1=O)CC[C@@H](OC(=O)/C(C)=C/CO)[C@@H]2C`, the Potency result in experiment [1], in experiment [2], in experiment [3], in experiment [4] and in experiment [5] was “inactive” throughout.
Take `COC(=O)/C=C/C=C/C(=O)OC1C=C2COC(=O)C2(O)C2(C)CCCC(C)(C)C12` (stereo not given): the Potency entry in experiment [1], in experiment [2], in experiment [3], in experiment [4] and in experiment [5] was “inactive” each time.
For `Cc1ccc(NC(=O)c2ccc(CN3CCNCC3)cc2)cc1Nc1nccc(-c2cccnc2)n1`, the Potency result in experiment [1], in experiment [2], in experiment [4] and in experiment [5] was “inactive” in each case. In addition, the Potency in experiment [3] was 6.75 µM (active).
With `O=C(NCCCN1CCC2(CC1)OCc1ccccc12)[C@H]1CCCN1Cc1ccccc1`, the Potency result in experiment [1], in experiment [2], in experiment [3], in experiment [4] and in experiment [5] was “inactive” each time.
